Results on eleven compounds are retold here after ChEMBL document CHEMBL3988442, “University of Dundee, Small-Polar-MMV Screening Library” (2021).

Holding throughout (set-up): scale not given: direction of the effect not stated beside the values
The target of assay [1] is Protein translocase subunit SecA (Escherichia coli (strain K12)) (UniProt P10408). Kind of assay: Assay to Identify E. coli SecA ATPase Inhibitors. It counts as functional. The following applies: 30 µM.
For assay [2], the target named is T1, Ubiquitin-activating enzyme e1, putative (Leishmania donovani (strain BPK282A1)) (UniProt E9BSI1).
T1 sequence (whole entry): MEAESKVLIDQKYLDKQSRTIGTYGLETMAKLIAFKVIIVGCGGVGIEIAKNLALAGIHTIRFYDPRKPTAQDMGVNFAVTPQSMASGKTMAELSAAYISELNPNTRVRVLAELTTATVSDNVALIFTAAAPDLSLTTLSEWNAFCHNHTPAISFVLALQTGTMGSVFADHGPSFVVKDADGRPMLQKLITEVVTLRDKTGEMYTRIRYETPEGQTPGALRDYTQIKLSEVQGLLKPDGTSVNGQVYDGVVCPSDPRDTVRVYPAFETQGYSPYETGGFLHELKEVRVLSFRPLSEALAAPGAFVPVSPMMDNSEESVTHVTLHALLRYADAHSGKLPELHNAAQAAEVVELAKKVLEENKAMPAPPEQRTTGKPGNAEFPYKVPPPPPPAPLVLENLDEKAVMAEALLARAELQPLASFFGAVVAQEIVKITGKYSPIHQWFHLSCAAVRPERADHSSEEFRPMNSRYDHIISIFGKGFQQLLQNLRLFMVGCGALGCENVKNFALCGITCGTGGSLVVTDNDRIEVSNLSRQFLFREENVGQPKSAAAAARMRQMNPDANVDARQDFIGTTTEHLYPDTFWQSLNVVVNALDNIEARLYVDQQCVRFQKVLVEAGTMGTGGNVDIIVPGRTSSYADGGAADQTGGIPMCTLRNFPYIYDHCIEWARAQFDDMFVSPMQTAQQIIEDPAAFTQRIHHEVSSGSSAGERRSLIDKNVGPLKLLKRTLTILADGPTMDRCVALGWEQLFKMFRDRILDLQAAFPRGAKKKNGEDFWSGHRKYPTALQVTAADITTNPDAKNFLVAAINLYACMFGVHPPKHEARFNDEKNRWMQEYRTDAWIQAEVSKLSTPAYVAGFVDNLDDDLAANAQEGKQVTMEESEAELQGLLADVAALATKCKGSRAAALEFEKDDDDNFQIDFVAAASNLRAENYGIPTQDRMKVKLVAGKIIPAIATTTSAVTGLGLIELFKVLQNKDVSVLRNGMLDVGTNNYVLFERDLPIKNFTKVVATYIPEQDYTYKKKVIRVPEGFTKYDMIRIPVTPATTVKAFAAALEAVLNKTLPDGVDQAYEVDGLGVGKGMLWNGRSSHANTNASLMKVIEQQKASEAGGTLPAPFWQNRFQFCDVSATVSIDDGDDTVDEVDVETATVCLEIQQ
The assay can be described thus: Leishmania donovani Ubiquitin Activating Enzyme (LdE1). It counts as functional. The note with it: 30 µM.

Assay [3] concerns the target AMP-activated protein kinase, AMPK (Homo sapiens) (UniProt P54646+O43741+P54619+Q9UGJ0+Q9Y478+Q13131+Q9UGI9). Kind of assay: AMP-dependent Kinase enzyme assay. An in vitro enzyme assay that detects ADP turnover that is directly proportional to AMPK activity. This uses naive AMPK that is activated during the assay with MK-8722. The assay is classed as functional. The note with it: 30 µM.

Assay [4] addresses Sialic acid-binding Ig-like lectin 9 (Homo sapiens) (UniProt Q9Y336). The assay can be described thus: Hs-Siglec9 ALPHAscreen SOP 20170721. The following applies: 10 µM.
For a further assay, the system named is Trypanosoma cruzi. Kind of assay: Trypanosoma cruzi phosphomannomutase and mannose-1-phosphate guanylyltransferase assay. The following applies: 10 µM. The assay is classed as functional.
Assay [5] concerns the target T2, Arginase-2, mitochondrial (Homo sapiens) (UniProt P78540).
T2 sequence (whole entry): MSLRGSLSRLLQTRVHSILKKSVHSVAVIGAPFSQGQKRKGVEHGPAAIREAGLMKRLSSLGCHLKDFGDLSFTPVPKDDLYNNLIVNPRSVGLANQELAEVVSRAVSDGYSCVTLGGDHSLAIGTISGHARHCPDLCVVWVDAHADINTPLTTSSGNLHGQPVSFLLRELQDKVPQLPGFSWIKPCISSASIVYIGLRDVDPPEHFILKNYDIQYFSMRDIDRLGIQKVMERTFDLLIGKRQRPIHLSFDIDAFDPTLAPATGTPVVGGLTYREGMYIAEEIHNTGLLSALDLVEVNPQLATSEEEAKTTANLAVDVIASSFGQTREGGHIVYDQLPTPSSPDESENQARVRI
The assay can be described thus: in vitro enzyme assay to detect the production of urea directly proportional to the activity of Arginase II. Note: in the data most compounds retested in dose-response had high values. The assay is classed as functional. The note with it: 33.3 µM.

Assay [6] concerns the target T3, Proteasome subunit beta (Trypanosoma cruzi) (UniProt O96673).
T3 sequence (whole entry): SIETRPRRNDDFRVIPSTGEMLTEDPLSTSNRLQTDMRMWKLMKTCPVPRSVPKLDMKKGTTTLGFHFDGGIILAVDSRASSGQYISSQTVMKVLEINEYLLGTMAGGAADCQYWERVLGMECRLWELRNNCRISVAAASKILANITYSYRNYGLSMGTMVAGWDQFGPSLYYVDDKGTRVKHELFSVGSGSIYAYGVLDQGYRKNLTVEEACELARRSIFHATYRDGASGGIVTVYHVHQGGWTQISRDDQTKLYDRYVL
Kind of assay: Trypanosoma cruzi proteasome chymotrypsin-like activity (TcProtChymo) assay. Note: in the data most compounds retested in dose-response had high values. The assay is classed as functional. The note with it: 9.37 µM.

The species entered for a further assay is Homo sapiens. Kind of assay: To identify inhibition of the IFN signalling (Jak-Stat) pathway via expression of an eGFP reporter gene under the control of an IFN-stimulated response element (ISRE) containing MxA promoter. The assay is classed as functional. The note with it: 30 µM. (In general: Reporter assays use an easily measured gene product as a stand-in for the process of interest.)

In assay [7] the target is T4, Tyrosyl-tRNA synthetase, putative (Trypanosoma cruzi (strain CL Brener)) (UniProt Q4DSP6).
T4 sequence (whole entry): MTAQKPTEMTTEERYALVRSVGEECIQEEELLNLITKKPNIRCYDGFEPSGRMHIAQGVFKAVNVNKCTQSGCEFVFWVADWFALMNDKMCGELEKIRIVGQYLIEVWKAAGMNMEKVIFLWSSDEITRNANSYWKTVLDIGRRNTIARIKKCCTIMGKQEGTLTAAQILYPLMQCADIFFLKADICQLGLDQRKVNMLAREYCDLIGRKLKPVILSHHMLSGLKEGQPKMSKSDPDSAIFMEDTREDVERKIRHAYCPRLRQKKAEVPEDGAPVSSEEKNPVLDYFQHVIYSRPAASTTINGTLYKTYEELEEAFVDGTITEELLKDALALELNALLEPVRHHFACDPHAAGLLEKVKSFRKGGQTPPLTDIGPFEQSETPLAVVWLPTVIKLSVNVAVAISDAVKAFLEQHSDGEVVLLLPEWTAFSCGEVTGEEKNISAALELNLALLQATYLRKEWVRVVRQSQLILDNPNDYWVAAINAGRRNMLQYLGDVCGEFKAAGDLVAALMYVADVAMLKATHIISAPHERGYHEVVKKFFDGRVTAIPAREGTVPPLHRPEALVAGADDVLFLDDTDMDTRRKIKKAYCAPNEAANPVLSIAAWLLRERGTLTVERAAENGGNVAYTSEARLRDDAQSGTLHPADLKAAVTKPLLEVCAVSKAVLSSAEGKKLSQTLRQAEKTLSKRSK
The assay can be described thus: Trypanosoma cruzi tyrosyl tRNA synthetase (TcYRS) _High Tyrosine SOP. Note: in the data most compounds retested in dose-response had high values. The following applies: 30 µM. The assay is classed as functional.

Assay [8] has as its target T4, Tyrosyl-tRNA synthetase, putative (Trypanosoma cruzi (strain CL Brener)). The assay can be described thus: Trypanosoma cruzi tyrosyl tRNA synthetase (TcYRS) SOP. It counts as functional. The following applies: 30 µM.
In assay [9] the target is Chromo domain-containing protein 1 (Saccharomyces cerevisiae (strain ATCC 204508 / S288c) (Baker's yeast)) (UniProt P32657). The assay can be described thus: ScCHD-1 Enzyme Inhibition Assay. Note: in the data most compounds retested in dose-response had high values. The assay is classed as functional. The following applies: 30 µM.

SMILES strings stand for the structures. For some of these results: Entries with a potency or affinity are not part of this list.

Chain of Chromo domain-containing protein 1 (Saccharomyces cerevisiae (strain ATCC 204508 / S288c) (Baker's yeast)) (P32657 whole entry, the tested form may be a part): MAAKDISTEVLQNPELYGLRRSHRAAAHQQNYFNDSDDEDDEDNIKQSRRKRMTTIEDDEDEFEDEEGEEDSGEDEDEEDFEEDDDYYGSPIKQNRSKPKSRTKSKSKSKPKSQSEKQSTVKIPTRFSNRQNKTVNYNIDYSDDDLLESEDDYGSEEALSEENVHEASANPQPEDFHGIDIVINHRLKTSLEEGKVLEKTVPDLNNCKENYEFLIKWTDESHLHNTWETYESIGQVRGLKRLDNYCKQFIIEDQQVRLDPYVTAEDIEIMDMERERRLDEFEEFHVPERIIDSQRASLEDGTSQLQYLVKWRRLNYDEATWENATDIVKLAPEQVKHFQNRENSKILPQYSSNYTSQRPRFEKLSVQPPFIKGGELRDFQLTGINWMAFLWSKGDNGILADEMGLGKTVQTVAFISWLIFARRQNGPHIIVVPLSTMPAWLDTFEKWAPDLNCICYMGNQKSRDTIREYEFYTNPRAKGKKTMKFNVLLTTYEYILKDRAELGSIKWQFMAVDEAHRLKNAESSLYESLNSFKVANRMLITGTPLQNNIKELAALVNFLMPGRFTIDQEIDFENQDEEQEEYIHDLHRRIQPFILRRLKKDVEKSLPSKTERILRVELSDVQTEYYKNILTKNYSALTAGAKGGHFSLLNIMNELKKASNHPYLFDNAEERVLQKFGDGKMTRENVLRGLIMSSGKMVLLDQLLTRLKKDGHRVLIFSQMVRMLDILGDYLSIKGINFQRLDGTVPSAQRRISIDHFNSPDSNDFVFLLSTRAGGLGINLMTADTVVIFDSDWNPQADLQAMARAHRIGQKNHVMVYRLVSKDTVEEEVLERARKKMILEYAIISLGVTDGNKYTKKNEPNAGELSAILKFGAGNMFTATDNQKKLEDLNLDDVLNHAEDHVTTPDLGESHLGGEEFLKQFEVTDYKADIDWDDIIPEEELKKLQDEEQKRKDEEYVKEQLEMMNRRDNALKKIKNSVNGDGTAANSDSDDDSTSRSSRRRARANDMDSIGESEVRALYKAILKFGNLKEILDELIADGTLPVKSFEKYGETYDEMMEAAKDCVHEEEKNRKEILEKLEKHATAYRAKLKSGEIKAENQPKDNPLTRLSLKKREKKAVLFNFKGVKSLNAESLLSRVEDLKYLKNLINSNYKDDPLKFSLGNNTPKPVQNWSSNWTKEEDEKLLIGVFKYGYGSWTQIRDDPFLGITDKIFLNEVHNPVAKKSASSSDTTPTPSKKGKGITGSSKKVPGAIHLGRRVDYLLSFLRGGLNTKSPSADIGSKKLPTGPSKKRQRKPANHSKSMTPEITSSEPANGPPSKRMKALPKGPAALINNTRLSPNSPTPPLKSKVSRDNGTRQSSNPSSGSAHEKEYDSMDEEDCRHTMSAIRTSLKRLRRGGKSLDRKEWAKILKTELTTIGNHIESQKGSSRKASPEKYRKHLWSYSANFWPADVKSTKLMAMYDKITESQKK
Chain of Protein translocase subunit SecA (Escherichia coli (strain K12)) (P10408 whole entry): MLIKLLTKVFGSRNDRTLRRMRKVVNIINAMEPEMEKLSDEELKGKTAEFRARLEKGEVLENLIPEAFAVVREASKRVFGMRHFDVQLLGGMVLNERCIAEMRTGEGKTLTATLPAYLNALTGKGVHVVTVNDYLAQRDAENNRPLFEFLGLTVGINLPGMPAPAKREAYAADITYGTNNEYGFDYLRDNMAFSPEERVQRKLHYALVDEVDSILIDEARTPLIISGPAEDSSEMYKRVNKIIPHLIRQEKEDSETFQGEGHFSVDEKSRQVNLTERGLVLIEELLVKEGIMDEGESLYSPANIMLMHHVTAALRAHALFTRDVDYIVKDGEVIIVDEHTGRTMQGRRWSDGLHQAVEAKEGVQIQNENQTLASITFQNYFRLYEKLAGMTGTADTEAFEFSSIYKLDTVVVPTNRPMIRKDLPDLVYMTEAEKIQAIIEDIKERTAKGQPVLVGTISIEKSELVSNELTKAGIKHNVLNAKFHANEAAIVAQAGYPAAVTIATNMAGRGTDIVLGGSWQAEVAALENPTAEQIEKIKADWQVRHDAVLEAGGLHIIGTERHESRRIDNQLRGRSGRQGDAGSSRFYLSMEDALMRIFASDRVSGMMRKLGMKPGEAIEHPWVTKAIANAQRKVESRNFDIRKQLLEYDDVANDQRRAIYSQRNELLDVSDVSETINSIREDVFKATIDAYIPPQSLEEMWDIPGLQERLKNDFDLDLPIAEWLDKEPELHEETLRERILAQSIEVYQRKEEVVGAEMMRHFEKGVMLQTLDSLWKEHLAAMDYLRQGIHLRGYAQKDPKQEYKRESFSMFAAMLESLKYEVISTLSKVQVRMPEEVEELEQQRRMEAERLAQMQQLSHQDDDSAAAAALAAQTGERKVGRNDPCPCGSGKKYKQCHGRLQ
Chain of Sialic acid-binding Ig-like lectin 9 (Homo sapiens) (Q9Y336 whole entry): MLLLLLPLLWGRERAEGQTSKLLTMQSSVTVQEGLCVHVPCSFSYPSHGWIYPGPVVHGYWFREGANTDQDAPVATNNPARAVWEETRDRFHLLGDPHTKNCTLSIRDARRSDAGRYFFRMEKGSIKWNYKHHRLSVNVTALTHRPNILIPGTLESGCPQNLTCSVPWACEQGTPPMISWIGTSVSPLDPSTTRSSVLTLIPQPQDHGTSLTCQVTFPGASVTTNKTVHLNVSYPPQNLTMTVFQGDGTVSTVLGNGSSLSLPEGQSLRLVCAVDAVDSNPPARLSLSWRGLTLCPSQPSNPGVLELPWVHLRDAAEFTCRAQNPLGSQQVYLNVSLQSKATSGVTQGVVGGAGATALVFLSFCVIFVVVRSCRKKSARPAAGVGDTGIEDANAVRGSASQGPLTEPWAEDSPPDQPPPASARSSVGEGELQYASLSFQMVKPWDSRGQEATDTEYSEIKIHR

On to `Cc1nc(C2CCCN2C(=O)c2ccccc2)ncc1C(N)=O` (stereo unspecified), for which the Percent Effect in assay [1] was -3.32%; in assay [2] it was 10.7%; in [3] it was 3.14%; in [4], 7.6%; in the assay on Trypanosoma cruzi, 1.97%; in [5], -3.96%. Besides, the Percent Effect in [6] was 3.79%; in the assay filed under Homo sapiens, 22.3%; in [7], 5.32%; in assay [8], 14.1%; in [9] it was -6.6%.

For the compound `CN1CCC(NC(=O)NCc2csc(Br)c2)CC1`, the Percent Effect was -2.29% in assay [1]; 13.5% in assay [2]; 4.89% in assay [3]; 6.05% in assay [4]; 3.25% in the assay with Trypanosoma cruzi; -3.88% in assay [5]. In addition, the Percent Effect in [6] was 10.4%; in the assay filed under Homo sapiens it was 2.14%; in [7], 9.9%; in assay [8] it was 18.3%; in assay [9], -4.58%.

Turning to `COc1cc2cc(C(=O)O)n(C)c2cc1OC`, the Percent Effect in assay [1] was -4.26%; in assay [2], -4%; in [3], 7.45%; in [4] it was 10.6%; in the assay with Trypanosoma cruzi, -0.982%; in assay [5], -10%. The Percent Effect in assay [6] was 9.61%; in the assay listed under Homo sapiens it was -15.2%; in assay [7] it was 4.23%; in [8], 0%; in assay [9], -6.18%.

Take `Cc1n[nH]cc1C(=O)N1CCCC(n2nnc3cc(F)ccc32)C1` (stereo unspecified): the Percent Effect in [1] was -5.29%; in assay [2] it was 5.33%; in assay [3], 7.57%; in assay [4] it was -0.922%; in the assay with Trypanosoma cruzi, 6.5%; in assay [5] it was -3.5%. For the same compound, the Percent Effect in assay [6] was 11.7%; in the assay filed under Homo sapiens, 5.51%; in [7], 5.32%; in [8], 11.5%; in assay [9], -7.34%.

On to `CCn1cnnc1CNC(=O)N1CCCN(C(C)=O)CC1`, for which the Percent Effect in assay [1] was -6.81%; in assay [2], 15.6%; in assay [3], -0.601%; in [4] it was 0.0707%; with Trypanosoma cruzi, 0.881%; in assay [5] it was 4.84%. Also, the Percent Effect in assay [6] is 12.7%; in the assay listed under Homo sapiens, 1.78%; in assay [7], 10.5%; in assay [8] it was 25.9%; in [9] it was -20.1%.

For `C[C@@H]1CN(C(=O)c2ccc(C#N)nc2)CC[C@@]1(O)C1CCOCC1`, the Percent Effect in assay [1] was -2.31%; in assay [2], 5.41%; in assay [3], -1.11%; in [4] it was 17.6%; with Trypanosoma cruzi it was 6.18%; in assay [5], 10.5%. Further, the Percent Effect in assay [6] is 3.45%; in the assay listed under Homo sapiens, 14.3%; in assay [7] it was 5.82%; in assay [8] it was 9.76%; in [9], -1.75%.

Consider `CCc1cnc(CN(C(C)=O)C2CCN(CCc3cccs3)C2)o1` (stereo unspecified), for which the Percent Effect in assay [1] is -3.22%; in assay [2], 13.2%; in assay [3], 0.738%; in assay [4] it was -12.5%; in the assay on Trypanosoma cruzi, -4.95%; in [5] it was 2.16%. Further, the Percent Effect was 21.6% in assay [6]; 4.61% in the assay filed under Homo sapiens; 7.39% in assay [7]; 6.17% in assay [8]; -8.12% in assay [9].

As to `C1CC1c1nsc(N2CCN(C3CC3)CC2)n1`, the Percent Effect in [1] is -5.35%; in assay [2], 13.7%; in assay [3] it was 2.89%; in assay [4] it was 8.66%; in the assay on Trypanosoma cruzi it was 5.49%; in assay [5], 13.2%. Besides, the Percent Effect was 13.3% in [6]; 12.3% in the assay filed under Homo sapiens; 6.45% in assay [7]; 15% in [8]; -6.12% in assay [9].

On to `COc1cccc(S(=O)(=O)CCN2CCCN(C(C)=O)CC2)c1`, for which the Percent Effect is -0.358% in assay [1]; 5.33% in [2]; -1.44% in assay [3]; 13.1% in assay [4]; 6.13% with Trypanosoma cruzi; 24% in assay [5]. Moreover, the Percent Effect in assay [6] was 1.22%; in the assay filed under Homo sapiens, 18.5%; in [7], 1.64%; in assay [8] it was 6.17%; in assay [9] it was -15.8%.

Take `O=C(CN1CCC(c2cccc(F)c2)C1)NCC(F)(F)F` (stereo unspecified): the Percent Effect is -0.194% in assay [1]; 18.4% in [2]; -1.43% in assay [3]; -3.51% in assay [4]; 3.57% in the assay with Trypanosoma cruzi; -1.15% in [5]. For the same compound, the Percent Effect was 18.1% in [6]; 36.1% in the assay filed under Homo sapiens; 6.37% in [7]; 21.9% in [8]; -8.57% in assay [9].

For the compound `O=C(CCNc1ncccn1)NCCc1ccn(-c2ccccc2)n1`, the Percent Effect is -3.96% in [1]; 21.5% in [2]; -1.83% in assay [3]; -7.45% in assay [4]; 4.82% in the assay on Trypanosoma cruzi; 0.215% in assay [5]. Also, the Percent Effect is 15.4% in assay [6]; -2.32% in the assay listed under Homo sapiens; 6.25% in [7]; 20.2% in [8]; -24.6% in assay [9].
